The source made the active and inactive calls.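 Rule for the calls: active = growth inhibition above 50% at the single 2 µM test dose, taken to imply half-maximal potency below 2 µM; inactive = the rest.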

The assay can be described thus: antimalarial activity against Dd2 strain (AID 2302).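 Note: 0% = DMSO untreated growth and 100% = chloroquine plus artemisinin killed control.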 The settings on record: P. falciparum Dd2 in RBCs, LDH growth readout, 72 h; at 2 µM; active compounds read high.
Consider `OCCCCCCNc1ccnc2[nH]c3ccc(I)cc3c12`, for which the growth inhibition is 61% (active). For the compound `COc1cccc2cc(C(=O)N[C@@H](CC(C)C)C(=O)N[C@H](/C=N/N3C(=O)CN(Cc4ccccc4)C3=O)CCc3ccccc3)oc12`, the growth inhibition is 52% (active).

In the case of `O=C(Cn1c2ccccc2c(=O)c2ccc(Cl)cc21)Nc1ccc(C(F)(F)F)cc1`, the growth inhibition was 100% (active). Under `CCc1cc([C@H]2O[C@@H](n3cnc4c(NCC(c5ccccc5)c5ccccc5)nc(NCCNc5ccccn5)nc43)[C@H](O)[C@@H]2O)on1` stands 32% (inactive); under `O=S(=O)(NCCN1CCCC1)c1ccc(-c2cccc(CNC3Cc4ccccc4C3)c2)cc1F`, 62% (active). Under `O=C(Cn1c(=O)oc2ccccc21)N1CCC(n2c(=O)n(CCCN3CCOCC3)c3ccccc32)CC1` stands 101% (active); under `Cc1cccc(NC(=O)c2cnc(N3CCN(c4ccncc4)CC3)c(Cl)c2)c1`, 54% (active).

In the case of `COc1ccc2nc(C)cc(NN=Cc3ccccc3)c2c1`, the growth inhibition is 6% (inactive). With `CN(C)S(=O)(=O)c1ccc(Nc2nc(NCCC3C=NC=N3)nc3cc[nH]c(=O)c23)cc1` (configuration not stated) the figure was 63% (active); with `O=C(/C=C/c1ccc(C(F)(F)F)cc1)NCCCCCN1CCN(C(=O)Nc2ccc(Cl)cc2)CC1`, -4% (inactive).

`Cc1cc(N[C@@H](Cc2ccccc2)C(=O)NCc2cccc(F)c2)nc(NCCOc2ccccc2)n1`: the growth inhibition is 7% (inactive). With `Cc1cc(C)c(O)c(-c2cc(C(=O)Nc3ccc(S(=O)(=O)N4CC(C)OC(C)C4)cc3)[nH]n2)c1` (configuration not stated) the figure was 16% (inactive); with `Oc1ccc(Nc2nc(NCC3CCCO3)c3ccccc3n2)cc1` (configuration not stated), 57% (active); with `CCOC(=O)c1cn(CC)c2cc(O[C@H]3CCN(C(=O)OC(C)(C)C)C3)ccc2c1=O`, 75% (active).

For `OC(COc1ccccc1-c1nc2ccccc2o1)CN1CCCN(CCc2ccccc2)CC1` (configuration not stated), the growth inhibition was 2% (inactive).

In the case of `CCC(C)NS(=O)(=O)c1ccc2nc(Nc3ccc(C)cc3)n([C@H](C)C(C)(C)C)c2c1` (some centres not stated), the growth inhibition is 98% (active).

`CC(C)CNC(=O)c1cncc(-c2cccc(CNC3Cc4ccccc4C3)c2)c1`: the growth inhibition was 19% (inactive).

In the case of `COc1ccc2nccc([C@@H](O)CN3CCC(NC(=O)c4ccc(Oc5ccccc5)cc4)CC3)c2c1`, the growth inhibition is 13% (inactive). Under `CC(C)c1ccc(CN2CCC(CNC(=O)c3cc(-c4cccc(F)c4)cs3)C2)cc1` (configuration not stated) stands 46% (inactive); under `COc1ccc2[nH]c(C(=O)Nc3ccc4nc(-c5ccccc5)[nH]c4c3)cc2c1`, 23% (inactive); under `Cc1cc(NC(c2ccc(Cl)cc2)c2ccc3cccnc3c2O)no1` (configuration not stated), 26% (inactive). As to `Clc1ccc(CNC2CCN(CC3CCCCC3)CC2)cc1`, the growth inhibition was 15% (inactive). On to `CS(=O)(=O)c1cccc2sc(N3CCN(C(=O)c4ccc([N+](=O)[O-])o4)CC3)nc12`, for which the growth inhibition is 61% (active). With `CCOC(=O)c1ccc(NC(=O)N(Cc2ccc(-c3cccc(CN4CCNCC4)c3)cc2)C2CCN(Cc3ccccc3)CC2)cc1` the figure was 55% (active); with `CCCCOc1ccc(N2C(N)=NC(N)=NC2(C)C)cc1`, 3% (inactive); with `O=C(/C=C/c1ccc(Cl)c(Cl)c1)NCCCCCCN1CCN(C(=O)Nc2ccc(Cl)c(C(F)(F)F)c2)CC1`, 43% (inactive). Regarding `CCCCNC(=O)C(C)NC(=O)c1ccc(O)c(-c2ccc(Cl)c(Cl)c2)c1` (configuration not stated), the growth inhibition is 8% (inactive). For `N#Cc1ccc2c(c1)CCN(CCC1CCC(NC(=O)c3cc4cccc([N+](=O)[O-])c4[nH]3)CC1)C2` (configuration not stated), the growth inhibition is 28% (inactive).

As to `Cc1cccc(-c2nn(-c3ccccc3)c3[nH]c(=O)c(CNC4CCCC4)cc23)c1`, the growth inhibition was 97% (active). Under `Cc1cc(NN=Cc2cccc(Cl)c2)c2ccccc2n1` stands 100% (active); under `COc1cc2c(c(Cl)c1OC)CCN(Cc1ccccc1)CC2c1ccc(NC(=O)C(F)(F)F)cc1` (configuration not stated), 79% (active); under `COc1ccc2nccc([C@@H](O)CN3CCC(NC(=O)C(c4ccsc4)N4CCN(c5ccccc5OC)CC4)CC3)c2c1` (some centres not stated), 50% (active). On to `CN(C)CCCOc1cc(NC(=O)Nc2ccc(-c3ccncc3)c3ccccc23)ccc1I`, for which the growth inhibition was 97% (active). Under `O=C(/C=C/c1ccc(Cl)c(Cl)c1)NC1CCN(Cc2cccc(O)c2)CC1` stands -1% (inactive). In the case of `COc1ccc2ncc(Cl)c(CCN3CC[C@@H](CNCc4cc5c(cn4)OCS5)C3)c2n1`, the growth inhibition is 31% (inactive).

With `NC1=NC(c2ccccc2)(c2ccccn2)C(=O)N1CCCc1ccccc1` (configuration not stated), the growth inhibition is 64% (active). As for `COc1ccc(-c2cccc(CNCc3ccc(F)cc3)c2)cc1S(=O)(=O)NCCN1CCCC1`, the growth inhibition was 16% (inactive).

The values are drawn from PubChem BioAssay.
